# Experimental data: PubChem BioAssay (EPA / NIEHS)
# Inconclusive results are not listed. More than one record can exist for a structure, and the calls need not agree. Calls of active or inactive are those of the source. Rule for the calls, unless noted: active = hit-call score of the fitted dose curve at least 0.9, where 1 is the maximum; inactive = score below 0.9.
# How the values were obtained:
# [1] = test system: Thyroperoxidase (TPO), gene 54314; test: CCTE_Simmons_AUR_rTPO: CCTE's Amplex UltraRed Assay for Thyroperoxidase (TPO) Inhibition, Simmons Lab (AID 2283662; active = hit-call score of the fitted dose curve at least 0.9, where 1 is the maximum;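 for AC50: potency for loss of signal meaning inhibition of peroxidase activity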)
# Procedure, shortened: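 Cell-free peroxidase activity assay using rat thyroid gland microsomes with excess H2O2 (300 uM) and 25 uM Amplex UltraRed. Compounds tested from 5 nM to 87.5 uM; fluorescence measured after 30 min at 37C, analysed relative to DMSO baseline.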
# [2] = target: Luciferin 4-monooxygenase (Photinus pyralis) (UniProt P08659); test: CCTE_Simmons_QuantiLum_inhib_2: CCTE's Firefly Luciferase Inhibition Assay, Simmons Lab (AID 2283767; active = hit-call score of the fitted dose curve at least 0.9, where 1 is the maximum)
# Procedure, shortened: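 Cell-free QuantiLum luciferase, 5 ng/well; compounds 5 nM–87.5 uM final, 8 conc, 0.5% DMSO; 30 min, 37C, dark. Detection reagent (150 uM D-luciferin, 147 uM dATP, CoA, DTT, pH 7.8 final) injected per well, kinetic luminescence. Triplicate biological replicates.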
# [3] = target: human Ephrin type-A Receptor 1 (EphA1), EPHA1 (gene 2041) (UniProt P21709); test: NVS_ENZ_hEphA1: NovaScreen (NVS) Enzymatic Assay for human Ephrin type-A Receptor 1 (EphA1) (AID 2283158; active = hit-call score of the fitted dose curve at least 0.9, where 1 is the maximum;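 note: activity is signal loss versus DMSO meaning EphA1 kinase inhibition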)
# Procedure, shortened: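 Biochemical kinase assay run cell-free; 1 h incubation; readout is fluorescence with mobility-shift separation of product. Concentration-response up to 50 uM for actives from a 25 uM screen.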
# [4] = target: Bile acid receptor (Homo sapiens) (UniProt Q96RI1); test: OT_FXR_FXRSRC1_0480: Odyssey Thera (OT) 8-hour HEK293T Protein-Complementation Assay for Farnesoid X receptor/SRC-1 Co-activator (AID 2283383; active = hit-call score of the fitted dose curve at least 0.9, where 1 is the maximum)
# Procedure, shortened: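 Fluorescence intensity read-out, 8 h post-dose, HEK293T protein-fragment complementation; FXR bait and SRC-1 prey each linked to reporter fragments. Activity scored as signal increase over DMSO negative control.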
# [5] = target: Bile acid receptor (Homo sapiens) (UniProt Q96RI1); test: OT_FXR_FXRSRC1_1440: Odyssey Thera (OT) 24-hour HEK293T Protein-Complementation Assay for Farnesoid X receptor/SRC-1 Co-activator (AID 2283384; active = hit-call score of the fitted dose curve at least 0.9, where 1 is the maximum)
# Procedure, shortened: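 Fluorescence readout, 24 h post-dose, HEK293T; FXR and SRC-1 fused to complementary reporter fragments, association reconstitutes signal. Positive-direction fit vs DMSO baseline.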
# [6] = target: human Retinoic Acid Receptor beta (RARb), RARB (gene 5915) (UniProt P10826); test: ATG_RARb_TRANS: Attagene TRANS-FACTORIAL HepG2 Assay for human Retinoic Acid Receptor beta (AID 2283004; active = hit-call score of the fitted dose curve at least 0.9, where 1 is the maximum)
# Procedure, shortened: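 HepG2, transient MRTU transfection, NR–Gal4 chimera, 24 h treatment; RT-PCR plus CE fluorescence detection of reporter mRNA; gain of signal vs DMSO.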
# [7] = CCTE_Shafer_MEA_acute_spike_number: CCTE's Neural Acute Assay for Total Number of Spikes, Shafer Lab (AID 2284008);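 for AC50: curve fitted for decrease in spike count so AC50 reflects inhibitors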
# Procedure, shortened: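 Cortical neurons from rat, matured to DIV 13 or 15 on microelectrode arrays, are recorded at 37 C before and during 40-min exposure to 0.03-40 uM compound. Wells need >/= 10 active electrodes.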
# [8] = CCTE_Shafer_MEA_acute_burst_number: CCTE's Neural Acute Assay for Single-Electrode Bursts, Shafer Lab (AID 2284013)
# Procedure, shortened: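 Primary rat cortical neurons on 16-electrode MEA wells, DIV 13 or 15, exposed to compound (0.03-40 uM; ≥3 wells); 40-min recordings at 37 C before and after treatment. Burst count expressed as percent change from baseline, DMSO as negative control.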
# [9] = CCTE_Shafer_MEA_acute_burst_duration_mean: CCTE's Neural Acute Assay for Mean Burst Duration, Shafer Lab (AID 2284014);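 note: hits are decreases in mean burst duration relative to DMSO controls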
# Procedure, shortened: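 Mean burst duration was compared between a 40 min baseline and a 40 min recording in the presence of compound (0.03-40 uM, 37 C), giving percent change per well. Cultures were rat cortical neurons at DIV 13 or 15; wells needed ≥10 active electrodes.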
# [10] = CCTE_Shafer_MEA_acute_per_burst_spike_number_mean: CCTE's Neural Acute Assay for Average Number of Spikes Per Burst, Shafer Lab (AID 2284015);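 note: hits are decreases in mean spikes per burst versus baseline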
# Procedure, shortened: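 Read-out: percent change in mean spikes per burst, each well's post-exposure 40-min recording versus its own 40-min baseline. Rat cortical cultures, DIV 13 or 15, compounds 0.03-40 uM; DMSO is negative control, loss-of-signal fitting.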
# [11] = CCTE_Shafer_MEA_acute_interburst_interval_mean: CCTE's Neural Acute Assay for Mean Interburst Interval, Shafer Lab (AID 2284016);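 note: percent change of mean interburst interval versus each well's own pre-dose baseline; curves fitted for decrease in interburst interval relative to DMSO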
# Procedure, shortened: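 Rat cortical cultures, DIV 13/15; 20 min equilibration, 40 min baseline, compound 0.03-40 uM, 40 min re-recording, 37 C. Spikes detected at 8x rms noise (300-5000 Hz band-pass). Endpoint: % change in interburst interval, fitted in loss direction vs DMSO.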
# [12] = CCTE_Shafer_MEA_acute_burst_percentage_mean: CCTE's Neural Acute Assay for Percentage of Spikes in a Burst, Shafer Lab (AID 2284017);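 note: curve fitted for loss of signal so potency reflects decreased burst percentage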
# Procedure, shortened: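 Rat cortical cultures, DIV 13/15, 37 C. Spikes detected at 8x rms noise (300-5000 Hz band-pass). Burst spikes/total spikes averaged across electrodes per well; % change post- vs pre-treatment (40 min each), loss-of-signal fit vs DMSO.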
# [13] = CCTE_Shafer_MEA_acute_burst_percentage_std: CCTE's Neural Acute Assay for Standard Deviation of Burst Percentage, Shafer Lab (AID 2284018);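 note: fitted in the negative direction so actives lower burst percentage SD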
# Procedure, shortened: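 Value is percent change from baseline in the across-electrode SD of spikes-in-bursts percentage, wells with >/= 10 active electrodes. Acute 40-min exposure to 0.03-40 uM on DIV 13 or 15 rat cortical cultures, recorded at 37 C after 40-min baseline.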
# [14] = CCTE_Shafer_MEA_acute_per_network_burst_electrodes_number_mean: CCTE's Neural Acute Assay for Mean Number of Electrodes in a Network Burst, Shafer Lab (AID 2284021);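 note: curves fitted for decreases only so hits reduce electrodes per burst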
# Procedure, shortened: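 Cultures of rat cortex neurons were exposed on DIV 13 or 15 to compounds at 0.03-40 uM in at least three wells each. Activity over 40 min before and 40 min after exposure at 37 C gave the percent change in electrodes per network burst.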
# [15] = CCTE_Shafer_MEA_acute_network_burst_percentage: CCTE's Neural Acute Assay for Percentage of Network Bursts, Shafer Lab (AID 2284022);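 note: curves fitted for loss so actives lower network burst percentage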
# Procedure, shortened: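 Cortical neurons from rat were grown over microelectrode arrays and used on day 13 or 15 in vitro. Wells with at least 10 active electrodes received test chemical at 0.03-40 uM. Activity during 40 min of exposure was compared with the preceding 40-min baseline.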
# [16] = CCTE_Shafer_MEA_acute_cross_correlation_HWHM: CCTE's Neural Acute Assay for Cross Correlation at Half Width at Half Maximum, Shafer Lab (AID 2284026);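 note: percent change per well from pre-dose baseline in spike cross-correlogram half width; hits are a decrease in cross-correlogram half width relative to DMSO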;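 for outcome: spontaneous network firing of rat primary cortical neurons on multiwell microelectrode arrays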
# Procedure, shortened: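 Primary cortex (rat), MEA, DIV 13/15; compound 0.03-40 uM; 40 min pre + 40 min post at 37 C; spike threshold 8x rms; wells need ≥10 active electrodes; endpoint = % change in cross-correlogram HWHM vs baseline, DMSO negative control.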
# [17] = CCTE_Shafer_MEA_acute_synchrony_index: CCTE's Neural Acute Assay for Synchrony, Shafer Lab (AID 2284027);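 note: network synchrony index of spontaneous spiking in primary rat cortical neurons on MEAs; fitted for loss of signal so actives lower synchrony relative to DMSO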
# Procedure, shortened: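 Rat cortical cultures, DIV 13/15; spikes detected at 8x rms noise, 300-5000 Hz band-pass. Compound 0.03-40 uM, ≥3 wells; 40-min pre- and post-exposure recordings, 37 C. Readout: % change in synchrony index; loss-of-signal fit vs DMSO.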
# [18] = CCTE_Shafer_MEA_acute_LDH: CCTE's Lactate Dehydrogenase Assay for Cytotoxicity in the Neural Acute Assay, Shafer Lab (AID 2284086; active = hit-call score of the fitted dose curve at least 0.9, where 1 is the maximum;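 note: active means LDH release rises above DMSO vehicle level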)
# Procedure, shortened: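 LDH absorbance at 490 nm in medium taken right after 40-min compound exposure; rat primary cortical neuron networks on MEA plates, days post-plating 13 or 15. Increase over DMSO baseline scored as cytotoxicity.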
# [19] = read-out: Collagen I, COL1A1 (gene 1277); test: BSK_hDFCGF_CollagenI: BioMAP Diversity Plus: hDFCGF Assay for Collagen I Biomarker Activity (AID 2284250); conditions: primary human foreskin fibroblasts
# Procedure, shortened: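 ELISA read-out of Collagen I in human dermal foreskin fibroblast cultures, 24 h after dosing. Gain of signal versus DMSO vehicle defines activity.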
# [20] = read-out: Interleukin-8 (IL8), CXCL8 (gene 3576); test: BSK_KF3CT_IL8: BioMAP Diversity Plus: KF3CT Assay for Interleukin-8 (IL8) Biomarker Activity (AID 2284254); conditions: primary human keratinocytes with fibroblasts
# Procedure, shortened: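 ELISA detection of IL-8 from a human skin co-culture, keratinocytes with foreskin fibroblasts, at 24 h following chemical exposure, with gain of signal scored against DMSO controls.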
# Chain of human Ephrin type-A Receptor 1 (EphA1), EPHA1 (gene 2041) (P21709 whole entry, looked up): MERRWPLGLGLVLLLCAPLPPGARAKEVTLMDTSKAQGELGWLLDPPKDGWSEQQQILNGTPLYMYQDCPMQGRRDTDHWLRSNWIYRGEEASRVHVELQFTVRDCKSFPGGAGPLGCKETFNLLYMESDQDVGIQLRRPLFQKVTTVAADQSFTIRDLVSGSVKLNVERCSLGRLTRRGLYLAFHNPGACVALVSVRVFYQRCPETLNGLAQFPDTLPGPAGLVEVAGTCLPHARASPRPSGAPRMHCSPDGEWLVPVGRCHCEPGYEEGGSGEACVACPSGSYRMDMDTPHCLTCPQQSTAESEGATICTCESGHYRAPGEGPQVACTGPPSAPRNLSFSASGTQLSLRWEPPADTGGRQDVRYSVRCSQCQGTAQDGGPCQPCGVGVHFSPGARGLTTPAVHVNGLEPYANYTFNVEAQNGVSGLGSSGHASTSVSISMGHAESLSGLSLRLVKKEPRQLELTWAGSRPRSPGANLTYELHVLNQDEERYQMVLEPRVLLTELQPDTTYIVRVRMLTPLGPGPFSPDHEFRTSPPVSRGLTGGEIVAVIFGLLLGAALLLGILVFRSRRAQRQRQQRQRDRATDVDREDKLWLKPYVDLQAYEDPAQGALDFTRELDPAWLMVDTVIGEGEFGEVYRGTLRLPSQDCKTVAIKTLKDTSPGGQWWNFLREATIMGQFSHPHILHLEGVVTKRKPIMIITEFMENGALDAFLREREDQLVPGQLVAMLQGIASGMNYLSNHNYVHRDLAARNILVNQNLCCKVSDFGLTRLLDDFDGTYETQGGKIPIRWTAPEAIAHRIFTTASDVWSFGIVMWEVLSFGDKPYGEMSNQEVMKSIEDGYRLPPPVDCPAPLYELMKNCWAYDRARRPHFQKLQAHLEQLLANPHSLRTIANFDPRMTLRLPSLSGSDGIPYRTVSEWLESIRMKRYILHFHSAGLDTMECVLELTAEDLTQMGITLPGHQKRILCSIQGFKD
# Chain of human Retinoic Acid Receptor beta (RARb), RARB (gene 5915) (P10826 whole entry, looked up, the tested form may be a part): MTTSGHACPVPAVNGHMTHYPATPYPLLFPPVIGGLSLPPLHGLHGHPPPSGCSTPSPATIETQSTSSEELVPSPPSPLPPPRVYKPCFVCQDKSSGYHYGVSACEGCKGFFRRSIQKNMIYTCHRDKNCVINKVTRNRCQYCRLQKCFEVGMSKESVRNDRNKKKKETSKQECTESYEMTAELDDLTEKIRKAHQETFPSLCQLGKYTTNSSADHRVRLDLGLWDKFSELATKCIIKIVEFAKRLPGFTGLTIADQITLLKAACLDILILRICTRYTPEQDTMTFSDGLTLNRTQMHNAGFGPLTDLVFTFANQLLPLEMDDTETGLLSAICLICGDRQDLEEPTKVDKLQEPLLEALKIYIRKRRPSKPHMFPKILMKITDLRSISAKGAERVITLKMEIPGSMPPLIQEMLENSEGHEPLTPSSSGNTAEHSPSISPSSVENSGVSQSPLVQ
# Chain of Bile acid receptor (Homo sapiens) (Q96RI1 whole entry, looked up, the tested form may be a part): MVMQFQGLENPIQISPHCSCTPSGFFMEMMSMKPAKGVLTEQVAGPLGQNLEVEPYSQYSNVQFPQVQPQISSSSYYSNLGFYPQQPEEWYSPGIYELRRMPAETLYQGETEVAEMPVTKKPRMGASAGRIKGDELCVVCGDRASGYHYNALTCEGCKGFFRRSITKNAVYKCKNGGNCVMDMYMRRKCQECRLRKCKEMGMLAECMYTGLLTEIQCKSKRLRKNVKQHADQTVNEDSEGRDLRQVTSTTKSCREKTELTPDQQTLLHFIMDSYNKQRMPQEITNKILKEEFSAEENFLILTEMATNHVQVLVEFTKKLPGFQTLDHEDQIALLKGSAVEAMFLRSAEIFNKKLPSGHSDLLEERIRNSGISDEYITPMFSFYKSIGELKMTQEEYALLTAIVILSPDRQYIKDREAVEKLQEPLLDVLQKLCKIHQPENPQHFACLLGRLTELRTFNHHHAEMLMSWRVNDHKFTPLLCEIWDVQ
# Chain of Luciferin 4-monooxygenase (Photinus pyralis) (P08659 whole entry, looked up): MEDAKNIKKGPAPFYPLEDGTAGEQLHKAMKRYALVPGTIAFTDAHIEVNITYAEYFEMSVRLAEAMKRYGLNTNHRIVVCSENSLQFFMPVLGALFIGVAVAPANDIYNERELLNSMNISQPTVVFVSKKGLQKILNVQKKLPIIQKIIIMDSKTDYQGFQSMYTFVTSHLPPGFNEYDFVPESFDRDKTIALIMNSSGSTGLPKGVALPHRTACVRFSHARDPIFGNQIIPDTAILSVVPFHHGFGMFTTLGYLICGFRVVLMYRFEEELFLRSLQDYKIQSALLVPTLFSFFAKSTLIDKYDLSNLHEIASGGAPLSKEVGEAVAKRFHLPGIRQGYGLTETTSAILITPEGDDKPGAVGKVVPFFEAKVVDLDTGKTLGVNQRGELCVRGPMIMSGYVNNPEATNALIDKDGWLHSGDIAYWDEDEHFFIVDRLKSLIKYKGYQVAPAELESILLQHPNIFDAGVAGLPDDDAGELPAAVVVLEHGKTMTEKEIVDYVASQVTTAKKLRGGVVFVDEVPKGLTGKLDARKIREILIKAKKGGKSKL
compound,measurement,setting,value
c1ccc(P(c2ccccc2)c2ccccc2)cc1,AC50,[1],40.2 µM (active)
same,outcome,[2],inactive
N#CCCCCC#N,outcome,[3],inactive
same,outcome,[4],inactive
same,outcome,[5],inactive
CCOP(=O)(OCC)OCC,outcome,[6],inactive
Nc1ccccc1C(=O)OCCc1ccccc1,outcome,[6],inactive
Oc1ccc(C2(c3ccc(O)cc3)c3ccccc3-c3ccccc32)cc1,AC50,[7],0.00882 µM (active)
same,AC50,[8],0.0359 µM (active)
same,outcome,[9],inactive
same,AC50,[10],20.5 µM (active)
same,outcome,[11],inactive
same,AC50,[12],24.8 µM (active)
same,AC50,[13],22.8 µM (active)
same,outcome,[14],inactive
same,AC50,[15],26.4 µM (active)
same,AC50,[16],28.1 µM (active)
same,AC50,[17],25.4 µM (active)
same,outcome,[18],inactive
same,AC50,[19],0.151 µM (active)
same,outcome,[19],inactive
same,AC50,[20],8.38 µM (active)
same,outcome,[20],inactive
Oc1cc(Cl)ccc1Cl,outcome,[6],inactive
CC1(C)[C@H](C(=O)O[C@H](C#N)c2cccc(Oc3ccccc3)c2)[C@@H]1C=C(Br)Br,AC50,[7],1.62 µM (active)
same,AC50,[8],2.53 µM (active)
same,AC50,[9],0.418 µM (active)
same,AC50,[10],0.387 µM (active)
same,AC50,[11],2.09 µM (active)
same,AC50,[12],1.1 µM (active)
same,AC50,[13],2.72 µM (active)
same,outcome,[14],inactive
same,AC50,[15],0.639 µM (active)
same,AC50,[16],3.1 µM (active)
same,AC50,[17],0.866 µM (active)
same,outcome,[18],inactive
CC(C)(c1cc(Cl)c(O)c(Cl)c1)c1cc(Cl)c(O)c(Cl)c1,AC50,[1],19.8 µM (active)
same,outcome,[2],inactive
C=CC(=O)OCC(CC)CCCC (stereo not given),outcome,[1],inactive
same,outcome,[2],inactive
CCOP(=O)(OCC)Oc1ccc([N+](=O)[O-])cc1,outcome,[4],inactive
same,outcome,[5],inactive
COc1ccc(CO)cc1,outcome,[7],inactive
same,outcome,[8],inactive
same,outcome,[9],inactive
same,AC50,[10],3.71 µM (active)
same,outcome,[11],inactive
same,AC50,[12],3.79 µM (active)
same,outcome,[13],inactive
same,outcome,[14],inactive
same,outcome,[15],inactive
same,outcome,[16],inactive
same,AC50,[17],3.81 µM (active)
same,outcome,[18],inactive
same,outcome,[19],inactive
same,outcome,[20],inactive
O=[N+]([O-])c1ccc(Cl)cc1,outcome,[3],inactive
Cc1cc(C)c(C2=C(OC(=O)CC(C)(C)C)C3(CCCC3)OC2=O)c(C)c1,outcome,[4],inactive
same,outcome,[5],inactive
O=[N+]([O-])C=Cc1ccccc1,outcome,[3],inactive
